# Data from PubChem BioAssay.
# Values joined by “and” are separate entries in the source; they are usually repeats but may differ in a detail not shown here. Equal values may be shown once. Records with an inconclusive call do not appear. Active and inactive are the calls of the source.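 How the source made its calls, unless noted: active means GFP response below 50% of the DMSO control; inconclusive means fewer than 70 events counted for a yeast strain; inactive means the rest.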
# Key:
# [1] = rapamycin-like changes in RPL19A-GFP expression – cell-based, S. cerevisiae, multiplex flow cytometry, primary screen (AID 1862; in the data active means percent of DMSO control GFP below about 86%;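 further: lower values mimic rapamycin by blocking the RPL19A rise seen in DMSO cells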); details: S. cerevisiae RPL19A-GFP strain, flow cytometry fluorescence, 3 h; at 10 µM; stronger effect = lower value
# [2] = TOR pathway GLN3 branch reporter MEP2-GFP changes – S. cerevisiae, multiplex flow cytometry, primary screen (AID 1867;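 active means GFP response, as percent of the DMSO control, above the screen-wide mean plus 3 SD, about 139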;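 further: median GFP channel fluorescence of barcode-gated MEP2-GFP cells measured by flow cytometry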); details: S. cerevisiae MEP2-GFP strain, 3 h, at 10 µM, stronger effect = higher value, 100% means same as DMSO wells
# [3] = TOR pathway RTG branch CIT2 reporter changes – S. cerevisiae, GFP fusion, multiplex flow cytometry, primary screen (AID 1870;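 active means percent response above a set limit, the screen-wide mean plus 3 SD, cut at about 130% in these data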;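 further: barcoded CIT2-GFP strain pooled with four other GFP strains with rapamycin as positive control; median GFP fluorescence per well over plate mean of DMSO wells so 100% = DMSO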); details: S. cerevisiae CIT2-GFP expression, 3 h, at 10 µM, stronger effect = higher value
# [4] = TOR pathway LAP4-GFP level changes – S. cerevisiae, multiplex flow cytometry, primary screen (AID 1873;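 active means GFP signal, as percent of the solvent control, above the screen mean plus 3 SD, about 149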); details: S. cerevisiae LAP4-GFP expression, 3 h, at 10 µM, stronger effect = higher value
# [5] = yeast AGP1-GFP level changes, GLN3 branch – cell-based, multiplex flow cytometry, S. cerevisiae, primary screen (AID 1887;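 active means GFP signal above the screen-wide mean plus 3 SD, that is over about 124.5% of the solvent control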;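 further: AGP1-GFP fusion strain of S. cerevisiae within a five-strain barcoded multiplex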); details: 3 h, at 10 µM, stronger effect = higher value
# [6] = hit retest on RPL19A-GFP reporter strain – cell-based, S. cerevisiae, flow cytometry, cherry picks, mother/daughter gates, confirmation (AID 2270); details: 3 h, at 10 µM, stronger effect = lower value, 100 = same GFP as DMSO wells
# [7] = yeast TOR pathway reporter LAP4-GFP change – cell-based, cherry picks, flow cytometry, mother/daughter gates, confirmation (AID 2271;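 active means GFP response above 150% of the DMSO control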;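 further: ratio of sample to DMSO plate mean so 100% equals DMSO level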); details: S. cerevisiae LAP4-GFP strain, 3 h, at 10 µM, stronger effect = higher value, 100 means same as DMSO control
# [8] = TOR pathway reporter MEP2-GFP, retest of hits – S. cerevisiae, flow cytometry GFP, cherry picks, confirmation (AID 2272;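 active means GFP response above 150% of the DMSO control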;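 further: ratio of well signal to plate DMSO mean so 100% equals DMSO level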); details: S. cerevisiae MEP2-GFP strain, 3 h, at 10 µM, stronger effect = higher value
# [9] = TOR pathway CIT2 reporter hit retest – S. cerevisiae, GFP fusion, cherry picks, mother/daughter gates, confirmation (AID 2274;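 active means GFP response above 150% of the DMSO level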); details: S. cerevisiae CIT2-GFP strain, flow cytometry, 3 h, at 10 µM, stronger effect = higher value
# [10] = reduced mouse 2C T cell binding to pMHC/ICAM-1 vesicles – MLPCN validation set, flow cytometry, LFA-1/ICAM-1 modulator project, pilot screen (AID 2523;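 active means response below a set limit, under 55% cells CD8-positive and vesicle-bound, and CD8 cells' 90th-percentile brightness under 279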;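 on vesicle binding response: mean PE anti-B7-1 fluorescence of CD8+ cells relative to row control; 100% = QL9-loaded vesicles with DMSO vehicle in the same plate row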); details: 2C mouse CD8+ T cells, at 7 µM, stronger effect = lower value; double positive events: measured here: CD8+/vesicle+ event percentage
# [11] = measured here: daughter cell gate
# [12] = measured here: mother cell gate
# [13] = measured here: daughter cell gate response
# [14] = measured here: mother cell gate response
Structure (SMILES),percent of DMSO control GFP [1],GFP response vs DMSO [2],percent response of DMSO control [3],GFP response vs DMSO [4],"GFP response, % of DMSO [5]",GFP response vs DMSO [6],"GFP response vs DMSO [6, 11]","GFP response vs DMSO [6, 12]",GFP response relative to DMSO [7],"GFP response relative to DMSO [7, 13]","GFP response relative to DMSO [7, 14]",GFP response vs DMSO [8],"GFP response, % of DMSO [9]","GFP response, % of DMSO [9, 11]","GFP response, % of DMSO [9, 12]",double positive events [10] [%],vesicle binding response [10]
C[C@]12CCC(=O)C=C1CC[C@@H]1[C@@H]2[C@@H](O)C[C@@]2(C)[C@H]1CC[C@]2(O)C(=O)COC(=O)CCC(=O)O,104% (inactive),108% (inactive),110% (inactive),119% (inactive),108% (inactive),98% (inactive) and 96.4% (inactive),96.4% and 98.1%,101% and 94.9%,97.4% (inactive) and 99.2% (inactive),103% and 97.6%,91.1% and 100%,100% (inactive),96.5% (inactive) and 98.3% (inactive),94.8% and 99.1%,92.3% and 97.3%,43.7,165% (inactive)
CCOC(=O)C(Cc1cc(C(C)=O)ccc1OC(C)C)C(=O)OCC,93% (inactive),142% (active),110% (inactive),85.3% (inactive),89.1% (inactive),101% (inactive),101%,102%,97.7% (inactive),95%,99.5%,99.5% (inactive),96.4% (inactive),98.3%,96.8%,58.5,151% (inactive)
Cn1c(=O)c(C(=O)NCCO)c(O)c2ccccc21,103% (inactive),105% (inactive),103% (inactive),104% (inactive),113% (inactive),101% (inactive),102%,103%,87.6% (inactive),86.4%,88.7%,96.2% (inactive),96.9% (inactive),108%,97.3%,60.8,185% (inactive)
CC(=O)O[C@]1(C(C)=O)CC[C@H]2[C@@H]3C[C@H](C)C4=CC(=O)CC[C@]4(C)[C@H]3CC[C@@]21C,98.4% (inactive),106% (inactive),90.8% (inactive),84.8% (inactive),95.7% (inactive),94.3% (inactive),95.7%,97.2%,98.8% (inactive),97.9%,98.5%,93.3% (inactive),101% (inactive),102%,101%,63.9,241% (inactive)
O=c1cc(-c2ccccc2)oc2cc(OCc3ccccc3)cc(O)c12,91.7% (inactive),140% (active),108% (inactive),84.2% (inactive),85.9% (inactive),98.2% (inactive),98.6%,98.7%,99.2% (inactive),97.6%,99.3%,100% (inactive),104% (inactive),105%,103%,62.5,139% (inactive)
C[C@]12CCC(=O)C=C1[C@H](O)C[C@@H]1[C@@H]2[C@@H](O)C[C@@]2(C)[C@H]1CC[C@]2(O)C(=O)CO,106% (inactive),105% (inactive),102% (inactive),102% (inactive),107% (inactive),99.1% (inactive),99.1%,99.2%,97.7% (inactive),97.9%,95.6%,99.5% (inactive),102% (inactive),104%,101%,63.9,182% (inactive)
CCCCN(CCCC)CCCOC(=O)c1ccc(N)cc1,92% (inactive),150% (active),115% (inactive),82% (inactive),81.7% (inactive),97.6% (inactive),97.4%,98%,94.1% (inactive),97.6%,94%,98.3% (inactive),99.7% (inactive),101%,99.7%,64.8,181% (inactive)
COc1cc(/C=C/C(=O)CC(=O)/C=C/c2ccc(O)c(OC)c2)ccc1O,117% (inactive),114% (inactive),135% (active),114% (inactive),95.1% (inactive),105% (inactive),–,–,93.8% (inactive),–,–,111% (inactive),111% (inactive),–,–,61.2,39.9% (inactive)
O=c1[nH]cc(F)c(=O)[nH]1,90.9% (inactive),119% (inactive),127% (active),77% (inactive),104% (inactive),83.5% (inactive),82.3%,85.4%,90% (inactive),88.8%,93%,101% (inactive),88.5% (inactive),87.3%,89.8%,52.4,223% (inactive)
O=C1ON=C(c2ccc(Cl)cc2)/C1=C/c1ccc(O)cc1,108% (inactive),95.2% (inactive),112% (inactive),98.2% (inactive),87.4% (inactive),101% (inactive),105%,96.8%,90.2% (inactive),95.6%,89%,100% (inactive),111% (inactive),114%,104%,60.6,94.3% (inactive)
C[C@]12CCC(=O)C=C1CC[C@@H]1[C@@H]2[C@@H](O)C[C@@]2(C)[C@H]1CC[C@]2(O)C(=O)CO,108% (inactive),105% (inactive),111% (inactive),105% (inactive),111% (inactive),104% (inactive),102%,104%,96.2% (inactive),98.7%,98.3%,100% (inactive),104% (inactive),99.7%,105%,58.4,165% (inactive)
